# aSyn rescue: alpha-synuclein toxicity inhibition in yeast; Yeast expressing alpha-synuclein, growth rescue, BacTiter-Glo, 24 h; Potency, µM (top dose mostly 46.1 µM), for inactives: at the highest dose growth rescue (activation), actives largely listed as activators; hit rate 0.14% among 370,000; further: % of control where 0% means no effect; nearly all actives have a fitted effect of over 65% in size
#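 Readout is rescue of growth in alpha-synuclein-expressing yeast, so inhibitors of toxicity appear as activators. Growth after 24 hr at 30 deg C in galactose medium is quantified by luminescence.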
# Abeta rescue: compounds reversing amyloid beta toxicity in yeast | yeast expressing A-beta42, growth rescue, OD600, 48 h; response scale: 0% DMSO, 100% iron-clioquinol control | Potency, µM (series often up to 46.1 µM), hits mostly activators | hit rate 0.063% among 410,000; further: nearly all actives have a fitted effect of over 55% in size
#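 Growth rescue measured by 600 nm absorbance after 48 h yeast culture at 30 C with compound. Values normalized between DMSO and an equimolar ferric chloride plus clioquinol control.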
# FUS yeast rescue: suppressors of FUS proteinopathy in yeast | AID 1347120 | Potency, µM (top dose mostly 76.6 µM), hits mostly activators | hit rate 0.24% among 390,000 | S. cerevisiae FUS-expressing, growth rescue, OD600, 24 h;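 further: plate controls were DMSO vehicle for no effect and reference control for full effect; nearly all actives have a fitted effect of over 55% in size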
#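 Cultures pregrown in 2.5% raffinose medium are shifted to minimal medium containing 2% galactose to express toxic FUS. Compounds are tested at several concentrations. After 24hr at 30C, growth is quantified at 600 nm absorbance.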
# TDP-43 yeast inh: inhibitors of TDP-43 toxicity in yeast. TDP-43 expressing yeast growth rescue, BacTiter-Glo, 24 h. Potency, µM (top dose mostly 46.1 µM), inactives show at the top dose growth rescue (activation), usual class: activators. hit rate 1.8% among 410,000; further: % of control where 0% means no effect; nearly all actives have a fitted effect of over 50% in size
#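 Yeast cells expressing TDP-43 under galactose induction are exposed to compounds for 24 hr at 30 deg C. BacTiter-Glo luminescence measures growth, so protective compounds score as activators.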
# Mito fusion act: blocks mitochondrial division or promotes mitochondrial fusion | hit rate 0.23% among 320,000 | S. cerevisiae fusion-defective mutant growth rescue, CellTiterGlo 48 h | Potency, µM (highest dose often 46.1 µM), inactives show top-dose growth rescue (activation), most hits filed as activators; further: % of control where 0% means no effect; nearly all actives have a fitted effect of over 45% in size
#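 Temperature-sensitive fusion-defective S. cerevisiae (e.g. fzo1-1, mgm1-5) were grown with compound in YPEG medium (3% ethanol, 3% glycerol) for 48 hours at 37C. Growth rescue was measured as viability by CellTiterGlo luminescence after 10 minutes at ambient.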
# * = called active by the depositor; i = inactive; ? = inconclusive; nt = not tested or not shown; ! = not active in a repeat. Hits are enriched below; roughly 2.2% of the tested compounds scored in any of these assays. The call rests on the fitted dose curve; in most records, active means well fitted curve in the direction sought with a large enough effect; inconclusive means small, poorly fitted or top-dose-only effect, or another doubt; inactive means no such curve, though single readings can be large; an effect the other way counts as inactive or inconclusive. Potency means the concentration at half of the fitted maximal effect.
SMILES,aSyn rescue,Abeta rescue,FUS yeast rescue,TDP-43 yeast inh,Mito fusion act
COc1nc2ccccc2nc1N1CCN(Cc2ccc3c(c2)OCO3)CC1,0.9%,i,i,14.1µM*,6.6%
Cc1cc(C)cc(C(=O)NCC(=O)N2CCN(c3cccc(Cl)c3)CC2)c1,2.4%,i,i,12.6µM*,4.4%
CCCOc1ccc(F)cc1-c1cc(C(=O)Nc2ccc(OC)c(OC)c2)[nH]n1,1.0%,i,?,?,nt
O=S(=O)(c1ccccc1Br)N1CCN(c2ncccn2)CC1,?,i,i,12.6µM*,4.7%
Cc1cc(Cl)ccc1OC(C)C(=O)N1CCCN(C(=O)C(C)Oc2ccc(Cl)cc2C)CC1 (stereo not drawn),?,i,?,31.6µM*,?
COc1ccccc1N1CCN(C(=O)c2ccc(-c3ccc(Cl)cc3)o2)CC1,3.4%,i,?,15.8µM*,?
Cc1ccc(CNC[C@@]23CO[C@H](c4ccc(Cl)cc4)N2[C@@H](c2ccc(Cl)cc2)SC3)o1,nt,nt,i,nt,nt
Cc1cc(NC(=O)c2oc3c(c2C)-c2[nH]ncc2CC3)ccc1Br,nt,i,i,-16.6%,nt
Cc1ccc(CNC(=O)c2ccc(CSCc3cccc(C)c3)o2)cc1,?,i,i,35.5µM*,nt
COC(=O)c1cc(-c2cc3ccccc3o2)c(=O)n2c1CCC2,nt,nt,i,nt,nt
Cc1ccc2c(c1)c(C)c(C)n2CC(O)Cn1nc(C)cc1C (stereo not drawn),12.2%,?,i,?,-3.4%
COC(=O)[C@@H]1N=C(c2ccc(OC)cc2)O[C@]12C(=O)N(Cc1cn(Cc3ccccc3)nn1)c1cccc(Cl)c12,nt,nt,i,nt,nt
O=C(CN1CCSc2ccccc21)N1CCN(c2ccc(F)cc2)CC1,3.7%,i,i,21.5%,nt
Cc1ccc(CSc2nc3ccsc3c(=O)n2Cc2ccccn2)cc1,2.6%,i,nt,35.5µM*,?
N#C/C(=C\c1cccs1)Sc1nc2ccccc2s1,-6.4%,i,nt,?,?
O=C(COc1ccccc1)Nc1nnc(-c2ccccc2)o1,20µM*,?,i,?,0.9%
CCOC(=O)/C=C/C(=O)Nc1ccc(Oc2ccccc2)cc1,-16.6%,i,i,17.8µM*,3.2%
CCCc1cc(C(=O)Nc2c(C)nn(Cc3c(Cl)cccc3Cl)c2C)no1,nt,i,i,0.0%,nt
Cc1nn(S(=O)(=O)c2ccc(C(C)C)cc2)c(C)c1S(=O)(=O)N1CCCCCC1,nt,i,i,13.8%,nt
CCOC(=O)c1c(C)oc2c1C(=O)c1ccccc1C2=O,-3.8%,i,i,3.16µM*,-4.3%
CC(C)CNc1ncnc2onc(-c3ccc(Cl)cc3)c12,nt,i,i,11.2µM*,nt
Cn1ccc2cc(-c3ccc4ncnc(NCc5cccc(F)c5)c4c3)ccc21,nt,nt,nt,nt,-16.4%
Oc1ccccc1C1C=C(c2ccc3c(c2)OCO3)NC(c2cccc(F)c2)N1 (stereo not drawn),14.7%,nt,nt,nt,nt
O=C(NC1CCCCN(Cc2cccc(Cl)c2)C1=O)c1c(F)cccc1F (stereo not drawn),nt,nt,i,nt,nt
Fc1ccccc1-c1n[nH]c(=S)n1N=Cc1cccc(OCc2ccccc2)c1,nt,nt,i,nt,nt
SMILES,aSyn rescue,Abeta rescue,FUS yeast rescue,TDP-43 yeast inh,Mito fusion act
C[C@H]1[C@@H](N(C)C)CC[C@@]23CCCN2C(=O)CCC[C@@H]13,nt,nt,i,nt,nt
CCSc1nc(-c2cccc(Cl)c2)nc2c1Cc1c(CO)cnc(C)c1O2,nt,i,i,2.2%,nt
Cn1nccc1C(=O)N1CCN(c2cccc(Cl)c2)CC1,4.6%,i,i,22.4%,-0.9%
Cc1ccc(-c2nc3cc(C)c(Br)c(C)n3c2CC2CCCCC2)cc1,-9.6%,i,i,16.4%,nt
CC(=O)N1CCc2c(sc3c2c(=O)n(CCc2ccccc2)c(=O)n3Cc2cccc(C)c2)C1,nt,i,i,22.4µM*,nt
Cc1cc(NC(=O)c2ccc(F)cc2)n(-c2ccccn2)n1,1.7%,i,i,15.8µM*,5.9%
COc1ccc2nc(N(Cc3cccnc3)C(=O)C3CCCCC3)sc2c1,nt,i,i,6.31µM*,nt
Cc1cccc(CNC(=O)NC2CCCCN(Cc3cccc(Cl)c3)C2=O)c1 (stereo not drawn),nt,nt,i,nt,nt
CCc1cccc2c(C(C)c3ccccc3O)c[nH]c12 (stereo not drawn),nt,nt,i,nt,nt
COc1ccc(-c2nc3ccccc3s2)cc1NC(=O)c1cccc([N+](=O)[O-])c1C,nt,i,i,22.6%,nt
Cc1cccc(-c2nc3nc(C)cc(NC(C)c4ccccc4)n3n2)c1 (stereo not drawn),-9.3%,i,i,25.1µM*,nt
COc1ccc(N2CCN(C3(c4ccccc4)C(=O)c4ccccc4C3=O)CC2)cc1,nt,i,i,9.8%,nt
Cc1ccc(-c2ccc(CN3C(CC(C)C)C(=O)N(Cc4cn(CCC5OCCO5)nn4)CCS3(=O)=O)cc2)cc1 (stereo not drawn),17.8%,i,?,35.5µM*,nt
CC(C)Cc1ccc(C(=O)NCc2ccc3c(c2)OCO3)o1,-2.9%,i,i,14.1µM*,2.3%
Cc1ccc(C)c(N2CCN(C(=O)NCc3noc4ccc(C)cc34)CC2)c1,nt,i,i,?,nt
N#CCC(=O)Nc1nc(-c2ccc3c(c2)OCCO3)cs1,10.3%,i,i,-1.2%,3.3%
CCOc1ccc2nc(N(Cc3cccnc3)C(=O)c3ccco3)sc2c1,nt,i,i,20µM*,nt
Cc1ccc(Nc2nc(C)cc(C)n2)c(Br)c1,-3.0%,i,i,10µM*,7.4%
CCOC(=O)c1sc(NC(=O)c2cc(-c3ccccc3C)nc3ccccc23)c(C#N)c1C,-32.3%,i,i,0.9%,1.5%
O=C(NCc1cccc(Cl)c1)c1ccc(-c2cccnc2)c2ccoc12,3.1%,i,i,35.5µM*,nt
S=C(NCc1ccccc1)C(=S)NCc1ccccc1,-31.2%,8.91µM*,i,18.8%,nt
CC1CCN(C(c2ccc(F)cc2)c2sc3nc(-c4ccco4)nn3c2O)CC1 (stereo not drawn),nt,i,i,-10.9%,nt
FC(F)(F)c1cccc(NC(=S)NCC2COc3ccccc3O2)c1 (stereo not drawn),-28.8%,i,i,35.5µM*,-11.6%

# High-throughput results (PubChem)
